Hits are enriched below; roughly 1.8% of the tested compounds scored in any of these assays.
ERAP1 inh: inhibitors of human ERAP1 aminopeptidase; Q9NZ08; recombinant ERAP1, Leu-AMC fluorescence, 60 min; inhibition, % at 10.7 µM; actives 0.15% (n = 340,000); AID 652197;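 active = mean replicate inhibition of at least 30%, or all replicates individually reaching that 30% level; inactive = mean below 30% and not every replicate reaching it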;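 also: 0% = neutral control wells and 100% = L-leucinethiol positive control wells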
PDI inh: blocks human protein disulfide isomerase activity | actives 0.052% (n = 350,000) | inhibition, % at 10 µM | PDI insulin aggregation turbidity, A650, 90 min;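 active = mean inhibition across replicates of 30% or more, whatever share of single replicates reach that level; inconclusive = mean inhibition below 30% while every single replicate reaches 30%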
ERp5 inh: inhibitors of human ERp5. ERp5 insulin aggregation, absorbance 650 nm, 90 min. Q15084. actives 0.05% (n = 350,000). inhibition, % at 9.99 µM;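 active = mean replicate inhibition above about 25%, with every replicate also reaching it, limit read from the data, passing the limit was not always enough; inconclusive = only one of those two criteria met; inactive = neither criterion met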
Target sequence (Q15084 whole entry, looked up): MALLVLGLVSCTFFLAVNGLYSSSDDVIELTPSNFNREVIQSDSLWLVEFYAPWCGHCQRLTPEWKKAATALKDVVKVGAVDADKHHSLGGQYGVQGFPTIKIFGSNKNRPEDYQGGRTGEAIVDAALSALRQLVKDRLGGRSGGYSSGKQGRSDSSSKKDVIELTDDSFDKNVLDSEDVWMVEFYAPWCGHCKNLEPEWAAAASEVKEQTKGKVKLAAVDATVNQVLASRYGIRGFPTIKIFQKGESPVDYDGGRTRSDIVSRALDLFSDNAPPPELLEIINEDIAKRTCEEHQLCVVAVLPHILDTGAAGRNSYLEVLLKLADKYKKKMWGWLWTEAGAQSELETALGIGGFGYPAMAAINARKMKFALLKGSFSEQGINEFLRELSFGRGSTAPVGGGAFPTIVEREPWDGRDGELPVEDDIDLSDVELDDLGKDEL
DENV2 CPE: inhibitors of DENV2 cytopathic effect | DENV2-infected cells, cytopathic effect rescue, plate reader | CPE inhibition, % at 9.99 µM | actives 1.7% (n = 350,000) | AID 651640; in the data active = CPE inhibition above about 20%, passing the limit was not always enough; inconclusive = no clear call, values can overlap the other calls; tested in BHK-21 cells;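 also: 0% = median of neutral control wells and 100% = median of positive control wells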
AF4-AF9 inh: inhibitors of human MLL-AF4/AF9 interaction; P42568; AlphaScreen, biotin-AF4 peptide binding to FLAG-AF9; inhibition, % at 10 µM; actives 0.47% (n = 350,000);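 active = every replicate reaching a set inhibition limit, whatever the replicate mean, cut at about 25% in these data; inconclusive = mean inhibition reaches that limit but some replicates miss it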;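 also: 0% = plate neutral control median and 100% = total signal loss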
* marks the source's active call; other numbers are inactive results; ! = not confirmed by another sample.

What do the screens show for `O=S(=O)(c1ccc(F)cc1)N1CCCCN2[C@@H](CO)[C@H](c3ccc(C#CC4CCCC4)cc3)[C@@H]2C1`?
ERAP1 inh: 0; ERp5 inh: 0; DENV2 CPE: -4; AF4-AF9 inh: 3

What do the screens show for `C[C@@H]1CN([C@@H](C)CO)C(=O)Cc2cc(NC(=O)CCCCCC(=O)Nc3ccccc3N)ccc2O[C@@H]1CN(C)Cc1ccc(C(F)(F)F)cc1`?
ERAP1 inh: 0; ERp5 inh: -2; DENV2 CPE: 96*; AF4-AF9 inh: -1

Results for NC(c1csc(Nc2cc(NCc3ccco3)ncn2)n1)c1ccccc1Cl (configuration not stated) ?
ERAP1 inh: -4; PDI inh: 1; ERp5 inh: -1; DENV2 CPE: 69*; AF4-AF9 inh: 1

What do the screens show for `C[C@H](CO)N1C[C@H](C)[C@@H](CN(C)Cc2ccc(Oc3ccccc3)cc2)Oc2ccc(N(C)C)cc2C1=O`?
ERAP1 inh: -1; ERp5 inh: 2; DENV2 CPE: -8; AF4-AF9 inh: 37*

Results for COc1ccc(-c2cnc3c(c2)C(=O)N([C@H](C)CO)C[C@@H](C)[C@@H](CN(C)C(=O)C2CCCCC2)O3)cc1 ?
ERAP1 inh: 4; ERp5 inh: 0; DENV2 CPE: 1; AF4-AF9 inh: -5

Results for CO[C@H]1CN(C)C(=O)c2cc(NS(C)(=O)=O)ccc2OC[C@@H](C)N(C(=O)c2ccc3c(c2)OCO3)C[C@H]1C ?
ERAP1 inh: 1; ERp5 inh: 4; DENV2 CPE: 27*; AF4-AF9 inh: -2

Results for O=C1NC(c2ccccc2)CCO1 (configuration not stated) ?
ERAP1 inh: -1; PDI inh: 2; ERp5 inh: -2; DENV2 CPE: -20; AF4-AF9 inh: -5

How did COc1ccc(CN(C)C[C@@H]2Oc3ccc(NS(=O)(=O)c4c(C)noc4C)cc3C(=O)N([C@H](C)CO)C[C@H]2C)cc1 do in these assays?
ERAP1 inh: 1; ERp5 inh: -6; DENV2 CPE: 14; AF4-AF9 inh: 0

How did COc1ccc(S(=O)(=O)Nc2ccc3c(c2)C(=O)N([C@H](C)CO)C[C@H](C)[C@@H](CN(C)Cc2ccc4c(c2)OCO4)OCCCC[C@@H](C)O3)cc1 do in these assays?
ERAP1 inh: -1; ERp5 inh: 2; DENV2 CPE: 23*; AF4-AF9 inh: -2

Results for CCc1cnc(N2[C@@H](C#N)[C@@H](c3ccccc3)[C@@H]2CO)s1 ?
ERAP1 inh: 0; ERp5 inh: -2; DENV2 CPE: 49*; AF4-AF9 inh: 0

Results for C[C@@H]1CN([C@H](C)CO)C(=O)c2cccc(NS(=O)(=O)c3cccs3)c2O[C@H]1CN(C)Cc1ccc(Cl)c(Cl)c1 ?
ERAP1 inh: 0; ERp5 inh: -3; DENV2 CPE: 41*; AF4-AF9 inh: 0

What do the screens show for `O=C1Nc2ccccc2SC1c1ccccc1` (configuration not stated)?
ERAP1 inh: -2; PDI inh: 2; ERp5 inh: 5; DENV2 CPE: 25*; AF4-AF9 inh: 1

How did O=C(NC1CCCC1)C(c1ccco1)N1CCC(O)(c2ccc(Cl)cc2)CC1 (configuration not stated) do in these assays?
ERAP1 inh: -3; ERp5 inh: -3; DENV2 CPE: -4

How did COc1ccc(NC(=O)Nc2ccc3c(c2)CC(=O)N([C@@H](C)CO)C[C@@H](C)[C@H](CN(C)C)O3)cc1 do in these assays?
ERAP1 inh: 2; ERp5 inh: -1; DENV2 CPE: -3; AF4-AF9 inh: 5

What do the screens show for `CC(C)NC(=O)Nc1ccc2c(c1)C(=O)N([C@@H](C)CO)C[C@@H](C)[C@H](CN(C)C(=O)Nc1ccc3c(c1)OCO3)O2`?
ERAP1 inh: 2; ERp5 inh: 15; DENV2 CPE: 28*; AF4-AF9 inh: -3

How did CCCNC(=O)N(C)C[C@H]1Oc2cc(-c3ccccc3F)ccc2S(=O)(=O)N([C@@H](C)CO)C[C@@H]1C do in these assays?
ERAP1 inh: -4; ERp5 inh: 3; DENV2 CPE: -3; AF4-AF9 inh: 0

How did COc1cccc(-c2ccc3n(c2=O)C[C@H]2[C@H](CO)[C@@H](C(=O)NCC4CC4)[C@@H]3N2S(C)(=O)=O)c1 do in these assays?
ERAP1 inh: -5; ERp5 inh: 1; DENV2 CPE: -1

How did CC(C)(C)OC(=O)N1O[C@H]2C=C[C@@H]1C2 do in these assays?
ERAP1 inh: -2; ERp5 inh: 0; DENV2 CPE: 10; AF4-AF9 inh: -2

Results for C[C@@H]1CN([C@H](C)CO)C(=O)c2cc(NC(=O)Cn3cnnn3)ccc2O[C@@H]1CN(C)C(=O)Nc1ccc(C(F)(F)F)cc1 ?
ERAP1 inh: 3; ERp5 inh: 1; DENV2 CPE: 59*; AF4-AF9 inh: -2

How did CNCCC=C1c2ccccc2CCc2ccccc21 do in these assays?
ERAP1 inh: 1; PDI inh: 2; ERp5 inh: 3; DENV2 CPE: 1; AF4-AF9 inh: 38*!

How did O=C(Nc1ccccc1)C1CC(=O)N(Cc2ccccc2)C1 (configuration not stated) do in these assays?
ERAP1 inh: 1; PDI inh: -7; ERp5 inh: 1; DENV2 CPE: 0; AF4-AF9 inh: 0

Results for CCS(=O)(=O)NCC[C@H]1CC[C@@H](NC(=O)C2CCC2)[C@H](CO)O1 ?
ERAP1 inh: 3; ERp5 inh: -5; DENV2 CPE: 5; AF4-AF9 inh: -2

What do the screens show for `C/C=C/c1ccc([C@@H]2[C@@H](C#N)N(c3ncc(CC)s3)[C@H]2CO)cc1`?
ERAP1 inh: 0; ERp5 inh: -1; DENV2 CPE: -14; AF4-AF9 inh: 3

Results for COc1ccc(NC(=O)CN(C)C(=O)CCSc2ccc(C)cc2)cc1 ?
ERAP1 inh: -2; PDI inh: 0; ERp5 inh: -1; DENV2 CPE: 62*; AF4-AF9 inh: -2

How did COc1ccc(C2C3=C(CCCC3=O)N(CC(=O)O)C3=C2C(=O)CCC3)cc1Cl do in these assays?
ERAP1 inh: 31*; PDI inh: -2; ERp5 inh: 0; DENV2 CPE: 7; AF4-AF9 inh: -8

Results for Cc1ccc(C(=O)C=Cc2ccc3c(c2)OCO3)c(C)c1 ?
ERAP1 inh: -5; PDI inh: 13; ERp5 inh: 10; DENV2 CPE: 20; AF4-AF9 inh: 9

Source: PubChem BioAssay
